Results filed as inconclusive are left out. Entries that show only a call come without a potency. Values without a mark were called inactive. The source made the active and inactive calls. The call rests on the fitted dose curve; in most records, active means well fitted inhibition curve with a large enough effect; inconclusive means small, poorly fitted or top-dose-only effect; inactive means flat fitted curve, though single readings scatter.
test: P-glycoprotein substrates identified in KB-8-5-11 adenocarcinoma cell line, qHTS therapeutic library screen (AID 1346987); details: KB-8-5-11 (P-gp overexpressing) viability, CellTiter-Glo, 72 h; series mostly up to 44.5 µM; further: nearly all actives have a fitted effect of over 65% in size
Summary of the method: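 KB-8-5-11: colchicine-selected sub-line of KB-3-1 over-expressing P-gp; assay medium lacked colchicine. 72 h drug exposure at 37 degree C, CellTiter-Glo.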
Potency means the concentration at half of the fitted maximal effect.

SMILES | Potency | activity change, negative = cytotoxicity | outcome
C/C(=C\CC[C@@H](C)[C@H]1CC(O)[C@@]2(C)C3CC[C@H]4C(C)(C)[C@@H](OC5OCC(O)C(O)C5OC5OC(CO)C(O)C(O)C5O)CC[C@@]45C[C@@]35CC(O)[C@]12C)C(=O)O (some centres undefined) | inactive | – | –
Cc1cnc(Nc2ccc(F)cc2Cl)nc1-c1c[nH]c(C(=O)NC(CO)c2cccc(Cl)c2)c1 (centres undefined) | 3.66 µM (active) | – | –
CC(O)CCC1C(CO[C@@H]2O[C@H](CO)[C@@H](O)[C@H](O)[C@H]2O)CC(O)CC1(C)C (some centres undefined) | inactive | – | –
CC1C(=O)OCC2=CCN3CCC(OC(=O)C(C)(O)C1(C)O)C23 (centres undefined) | inactive | – | –
C=C(CO)C12OC1C1(C)C(=CC2=O)C(O)C(O)CC1C (centres undefined) | inactive | – | –
C/C=C/C(O)C1OC(=O)CC1Nc1ccc(C(=O)O)cc1 (centres undefined) | inactive | – | –
NC(=O)Nc1cc(-c2cccc(F)c2)sc1C(=O)NC1CCCNC1 (centres undefined) | 8.2 µM (active) | – | –
C[C@@H]1O[C@@H](O[C@@H]2[C@@H](O)[C@H](O[C@H]3CC[C@@]4(C)C(CC[C@]5(C)C4CC=C4[C@@H]6CC(C)(C)CC[C@]6(C(=O)O[C@@H]6O[C@H](CO)[C@@H](O)[C@H](O)[C@H]6O)CC[C@]45C)C3(C)C)O[C@H](C(=O)O)[C@H]2O)[C@H](O)[C@H](O)[C@H]1O (some centres undefined) | – | 7.63% [at 9.29 µM] | –
C=C[C@H]1CN2CC[C@H]1C[C@@H]2C(O)c1ccnc2ccc(OC)cc12 (some centres undefined) | inactive | – | –
COC(=O)c1cc(OC)c(O[C@@H]2O[C@@H](C)[C@H](O)[C@@H](O)[C@H]2O)c(OC)c1 | inactive | – | –
CC/C=C\CCO[C@@H]1O[C@H](CO)[C@@H](O)[C@H](O)[C@H]1O | inactive | – | –
CC(C)CC(=O)OC1OC=C(CO[C@@H]2O[C@H](CO)[C@@H](O)[C@H](O)[C@H]2O)C2CC(O)C(O)(CO)C12 (some centres undefined) | inactive | – | –
O=C1CC2(CCCC2)[C@H](O)C(=O)N1CCCCN1CCN(c2ncccn2)CC1 | inactive | – | –
COC(=O)C1=CO[C@@H](O[C@@H]2O[C@H](CO)[C@@H](O)[C@H](O)[C@H]2O)[C@@H]2C(CO)=CC[C@]12O | inactive | – | –
CNS(=O)(=O)c1ccccc1Nc1nc(Nc2ccc(N3CCN(C)CC3)cc2OC)ncc1Cl | 0.651 µM (active) | – | –
O=C1N=C(N2CCOCC2)CN1c1ccc(Cl)cc1 | inactive | – | –
COC(=O)[C@@]1(c2ccc(C)cc2)C[C@H]1CN1CCC(O)(c2ccccc2)CC1 | inactive | – | –
CCN1CCN(Cc2ccc(NC(=O)c3ccc(C)c(/C=C/c4cnc5[nH]ccc5c4OC)c3)cc2C(F)(F)F)CC1 | 23.1 µM (active) | – | –
COc1ccc(C(=O)C2CCN(CC(=O)N(Cc3nc4c(c(=O)[nH]3)COCC4)CC3CC3)CC2)cc1 | inactive | – | –
N#Cc1ccc(-c2cnc3[nH]cc(NC(=O)c4cccnc4)c3c2)cc1 | inactive | – | –

SMILES | Potency | activity change, negative = cytotoxicity | outcome
Cc1c(F)cc(C(=O)NC2CC2)cc1-c1c(F)cn2c(C(C)(C)C)nnc2c1F | inactive | – | –
O=C(OC1C=C(CO)C2C(OC3OC(CO)C(O)C(O)C3O)OC=CC12)c1ccc(O)cc1 (centres undefined) | inactive | – | –
CC[C@@H](N)CNc1ccnc(-c2cc(-c3cnn(C)c3)ccc2O)n1 | 5.17 µM (active) | – | –
C/C=C(\C)C(=O)O[C@@H]1CC2[C@@H](CC=C3C[C@@H](O[C@H]4C[C@H](OC)[C@H](O[C@H]5C[C@H](OC)[C@H](O[C@@H]6O[C@H](C)[C@@H](O[C@H]7C[C@H](OC)[C@H](O[C@@H]8O[C@H](CO)[C@@H](O)[C@H](O)[C@H]8O)[C@@H](C)O7)[C@H](OC)[C@H]6O)[C@@H](C)O5)[C@@H](C)O4)CC[C@@]32C)[C@@]2(O)CC[C@H](C(C)=O)[C@@]12C (some centres undefined) | – | – | inactive [at 9.29 µM]
N[C@H]1Cc2ccccc2N(O)C1=O | inactive | – | –
O=C(O)c1cccc(S(=O)(=O)N2CCc3ccccc3C2)c1 | inactive | – | –
N#C[C@@H]1C[C@H](F)CN1C(=O)CNC1[C@H]2CN(C(=O)c3ccc(F)cc3)C[C@@H]12 (some centres undefined) | inactive | – | –
CC1=C(CCC(C)CC(=O)O)[C@@]2(C)CCCC(C)(C)C2CC1=O (some centres undefined) | inactive | – | –
CCC1C(=O)N(C)c2cnc(Nc3ccc(C(=O)NC4CCC(N5CCN(CC6CC6)CC5)CC4)cc3OC)nc2N1C(C)C (centres undefined) | 0.291 µM (active) | – | –
COc1ccc(CC2NCCc3c2[nH]c2ccc(C)cc32)cc1OC (centres undefined) | inactive | – | –
O=C1Nc2ccccc2C(O)(c2ccccc2)C1O (centres undefined) | inactive | – | –
COC(=O)N(C)c1c(N)nc(-c2nn(Cc3ccccc3F)c3ncccc23)nc1N | inactive | – | –
COc1c/c(=C2\C=c3ccccc3=N2)[nH]/c1=C\c1[nH]c(C)cc1C | 1.16 µM (active) | – | –
O=C(NCc1ccc(F)cc1)C(=O)c1c[nH]c2ccccc12 | inactive | – | –
Cc1ccc(NC(=O)C(=O)NC2CC(C)(C)NC(C)(C)C2)cc1 | inactive | – | –
CC(C)=CCC[C@](C)(O[C@@H]1O[C@H](CO)[C@@H](O)[C@H](O)[C@H]1O)[C@H]1CC[C@]2(C)[C@@H]1[C@H](O)CC1[C@@]3(C)CC[C@H](O)C(C)(C)C3[C@@H](O[C@@H]3O[C@H](CO)[C@@H](O)[C@H](O)[C@H]3O)C[C@]12C (some centres undefined) | inactive | – | –
O=C(/C=C/c1ccc(O)cc1)N[C@@H](Cc1ccc(O)cc1)C(=O)O | inactive | – | –
COC(=O)C1=CO[C@@H](O[C@@H]2O[C@H](CO)[C@@H](O)[C@H](O)[C@H]2O)[C@H]2[C@@H]1CC(OC)O[C@@H]2C (some centres undefined) | inactive | – | –
COc1cc(Br)c(S(=O)(=O)Nc2ccc(C(F)(F)F)c(O[C@@H]3CCN(C)C3)c2)cc1OC | inactive | – | –
